The values that follow come from PubChem BioAssay (NCI).

Test systems include NCI-H23 lung; NCI-H322M lung; HOP-62 NSCLC; NCI-H460 lung; HOP-92 NSCLC; NCI-H522 lung; A549/ATCC NSCLC; 786-0 renal; COLO 205 colon.
Assay in all cases: NCI-60 one-dose screen, 48 h (100 = growth as untreated, 0 = no growth, -100 = all killed)
Settings in all cases: 10 µM unless noted

SMILES strings stand for the structures. The panel holds about 83,000 compounds, 20% with a hit somewhere; the sample as a whole holds those more often.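 Method: cells in 96-well plates; compound added at one concentration; 48 h incubation; percent growth measured; values under 10 scored active.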 Unmarked numbers belong to inactive results. Active and inactive are the calls of the source.

As for `Cc1cn(-c2cc(NC(=O)c3cncc(C#Cc4cnc(N)c5ncccc45)c3)cc(C(F)(F)F)c2)cn1`, the growth in the test with NCI-H23 lung is 43.5%; with NCI-H322M lung, 83.4%; with HOP-62 NSCLC, 70.9%; in the test on NCI-H460 lung it was 71.2%; in the test on HOP-92 NSCLC it was 43.3%; in the test on NCI-H522 lung, 52.2%. The growth with A549/ATCC NSCLC was 88.1%; with 786-0 renal it was 71.6%; with COLO 205 colon, 28.4%.

In the case of `CC(C)c1ccc(-n2c(=S)[nH]c3sc4cc(O)ccc4c3c2=O)cc1`, the growth was 98.6% with NCI-H23 lung; 90.4% in the test on NCI-H322M lung; 102% in the test on HOP-62 NSCLC; 101% with NCI-H460 lung; 80.2% with HOP-92 NSCLC; 99.9% in the test on NCI-H522 lung. Moreover, the growth is 106% in the test with A549/ATCC NSCLC, 103% with 786-0 renal and 102% with COLO 205 colon.

As for `O=C(N/N=C/c1c(Cl)cccc1Cl)c1cccnc1Nc1cccc(C(F)(F)F)c1`, the growth in the test on NCI-H23 lung was 44.3%; in the test on NCI-H322M lung, 35%; in the test on HOP-62 NSCLC, 40.2%; with NCI-H460 lung, 15%; in the test on HOP-92 NSCLC, 14.7%; with NCI-H522 lung, 1.47% (active). The growth was 51% in the test with A549/ATCC NSCLC, 42.6% in the test with 786-0 renal and 15.1% in the test with COLO 205 colon.

Regarding `CN1C(=O)/C(=C\c2c(Cl)cccc2Cl)c2ccccc21`, the growth is 90.7% with NCI-H23 lung; 96.5% in the test with NCI-H322M lung; 86.5% in the test on HOP-62 NSCLC; 103% with NCI-H460 lung; 83.4% in the test with HOP-92 NSCLC; 83.3% in the test with NCI-H522 lung. Moreover, the growth with A549/ATCC NSCLC was 88%; in the test on 786-0 renal, 84.3%; with COLO 205 colon, 113%.

Take `Clc1ccc(/C=N\N=C\c2ccc(Cl)c(Cl)c2)cc1Cl`: the growth in the test with NCI-H23 lung is 84.9%; in the test with NCI-H322M lung, 102%; in the test with HOP-62 NSCLC, 95.8%; in the test on NCI-H460 lung it was 47.1%; in the test on HOP-92 NSCLC, 88.6%; in the test on NCI-H522 lung, 77.4%. Besides, the growth in the test with A549/ATCC NSCLC was 87.2%; in the test with 786-0 renal it was 97.3%; with COLO 205 colon, 90.8%.

For `COc1c(C(=O)Nc2ccc(C)c(Br)c2)ccc2ccccc12`, the growth is 90.6% with NCI-H23 lung; 104% with NCI-H322M lung; 99.8% with HOP-62 NSCLC; 102% with NCI-H460 lung; 105% in the test on HOP-92 NSCLC; 85% in the test on NCI-H522 lung. Further, the growth in the test with A549/ATCC NSCLC is 87.9%; in the test on 786-0 renal, 96.5%; in the test with COLO 205 colon, 101%.

For `CCN1C(=S)N(c2ccccc2)C2C1NN=c1s/c(=C3\C(=O)N(C(C)C)c4ccccc43)c(=O)n12` (configuration not stated), the growth with NCI-H23 lung was 75.4%; with NCI-H322M lung, 82.8%; in the test with HOP-62 NSCLC it was 73.4%; in the test with NCI-H460 lung, 47.8%; in the test on HOP-92 NSCLC it was 100%; in the test with NCI-H522 lung it was 78.6%. Moreover, the figures for the growth in the test on A549/ATCC NSCLC, in the test on 786-0 renal and in the test on COLO 205 colon were 57.8%, 93.7% and 89.4%, respectively.

For the molecule `Cc1cc(C)c2c(c1)N(C)c1ncnc(-n3cnc4cc(C)ccc43)c1CC2C` (configuration not stated), the growth was 37.9% in the test on NCI-H23 lung; 31.8% in the test on HOP-62 NSCLC; 7.26% (active) in the test on NCI-H460 lung; 38.3% in the test on HOP-92 NSCLC; -0.316% (active) in the test with NCI-H522 lung; 26.2% in the test with A549/ATCC NSCLC. For the same molecule, the growth is 22.8% in the test on 786-0 renal and 0.292% (active) with COLO 205 colon.

For `O=C(c1ccccc1)c1ccc(C2CCCCC2)cc1`, the growth is 95% in the test with NCI-H23 lung; 99.7% in the test with NCI-H322M lung; 98.5% in the test on HOP-62 NSCLC; 97% in the test on NCI-H460 lung; 76.2% in the test with HOP-92 NSCLC; 88.9% in the test on NCI-H522 lung. The growth in the test on A549/ATCC NSCLC is 98%; in the test with 786-0 renal it was 90.1%.

Consider `CCCCCCC12CCC(=O)N1CCc1cncn12` (configuration not stated), for which the growth in the test with NCI-H23 lung was 108%; in the test on NCI-H322M lung, 109%; with HOP-62 NSCLC, 100%; with NCI-H460 lung it was 105%; in the test with HOP-92 NSCLC, 113%; in the test with NCI-H522 lung, 90%. Further, the growth in the test on A549/ATCC NSCLC was 95.3%; with 786-0 renal, 112%; in the test with COLO 205 colon, 106%.

On to `NC(=O)C(=O)c1ccccc1NC=O`, for which the growth in the test on NCI-H23 lung was 92.1%; with NCI-H322M lung, 95.3%; with HOP-62 NSCLC, 86.9%; in the test on NCI-H460 lung, 103%; in the test on HOP-92 NSCLC it was 83.2%; with NCI-H522 lung it was 88.9%. Besides, the values for the growth with A549/ATCC NSCLC, in the test with 786-0 renal and in the test on COLO 205 colon were 99.7%, 110% and 118%, respectively.

Turning to `COCCNC(=O)Nc1ccc2nc(-c3cccs3)c(-c3cccs3)nc2c1`, the growth was 90% with NCI-H23 lung; 98.6% with NCI-H322M lung; 101% in the test on HOP-62 NSCLC; 88.7% with NCI-H460 lung; 80.8% in the test with HOP-92 NSCLC; 76.6% in the test with NCI-H522 lung. For the same molecule, the growth in the test with A549/ATCC NSCLC was 87.5%; in the test with 786-0 renal, 96.9%; with COLO 205 colon, 107%.

Consider `O=S(=O)(NCCCNc1nccc(-c2c(-c3ccc(F)c(O)c3)nc3occn23)n1)c1ccc(Cl)cc1`, for which the growth in the test on NCI-H23 lung was 70.7%; in the test with NCI-H322M lung, 85.3%; with HOP-62 NSCLC it was 88.3%; in the test with NCI-H460 lung it was 62.3%; in the test on NCI-H522 lung, 63.1%; with A549/ATCC NSCLC it was 72.4%. Moreover, the results for the growth with 786-0 renal and with COLO 205 colon were 106% and 42.9%, respectively.

As for `Oc1c(Br)cc(Br)c2ccc(Cn3cc(-c4ccc(C(F)(F)F)cc4)nn3)nc12`, the growth in the test with NCI-H23 lung is 84.7%; in the test on NCI-H322M lung it was 103%; in the test with HOP-62 NSCLC it was 98.9%; with NCI-H460 lung, 103%; with HOP-92 NSCLC, 21.5%; in the test on NCI-H522 lung, -43.5% (active). Besides, the growth was 103% in the test on A549/ATCC NSCLC, 96.9% with 786-0 renal and 59.7% in the test with COLO 205 colon.

Consider `CSc1nc(N)c(NS(=O)(=O)c2ccc(C(C)=O)cc2)c(=O)[nH]1`, for which the growth is 95.5% with NCI-H23 lung; 100% in the test on NCI-H322M lung; 105% in the test on HOP-62 NSCLC; 103% in the test with NCI-H460 lung; 103% with HOP-92 NSCLC; 99.6% with NCI-H522 lung. The values for the growth in the test on A549/ATCC NSCLC, in the test on 786-0 renal and in the test with COLO 205 colon were 102%, 78.9% and 98.6%, respectively.
